From PubChem BioAssay AID588689 (Southern Research Specialized Biocontainment Screening …, 2011)
Screen size: about 340,000 compounds; about 1,000 (0.29%) were called active. Cut-off read from the data, not from the text of the source: inconclusive = inhibition above about 29% without an active follow-up result; inactive = below that. The list is a sample of the results. Potency and affinity values are given separately.

Target: Genome polyprotein (Dengue virus type 2 (strain 16681-PDK53)) (UniProt P29991)
Assay: flavivirus cap methylation enzyme inhibition – biochemical, confirmation dose response, primary screen (AID 588689)
Details: Dengue-2 NS5 methyltransferase capping enzyme assay, at 25 µM, stronger effect = higher value
[1] = measured here: pilot screen replicate inhibition

Genome polyprotein (Dengue virus type 2 (strain 16681-PDK53)), sequence (P29991 whole entry, looked up): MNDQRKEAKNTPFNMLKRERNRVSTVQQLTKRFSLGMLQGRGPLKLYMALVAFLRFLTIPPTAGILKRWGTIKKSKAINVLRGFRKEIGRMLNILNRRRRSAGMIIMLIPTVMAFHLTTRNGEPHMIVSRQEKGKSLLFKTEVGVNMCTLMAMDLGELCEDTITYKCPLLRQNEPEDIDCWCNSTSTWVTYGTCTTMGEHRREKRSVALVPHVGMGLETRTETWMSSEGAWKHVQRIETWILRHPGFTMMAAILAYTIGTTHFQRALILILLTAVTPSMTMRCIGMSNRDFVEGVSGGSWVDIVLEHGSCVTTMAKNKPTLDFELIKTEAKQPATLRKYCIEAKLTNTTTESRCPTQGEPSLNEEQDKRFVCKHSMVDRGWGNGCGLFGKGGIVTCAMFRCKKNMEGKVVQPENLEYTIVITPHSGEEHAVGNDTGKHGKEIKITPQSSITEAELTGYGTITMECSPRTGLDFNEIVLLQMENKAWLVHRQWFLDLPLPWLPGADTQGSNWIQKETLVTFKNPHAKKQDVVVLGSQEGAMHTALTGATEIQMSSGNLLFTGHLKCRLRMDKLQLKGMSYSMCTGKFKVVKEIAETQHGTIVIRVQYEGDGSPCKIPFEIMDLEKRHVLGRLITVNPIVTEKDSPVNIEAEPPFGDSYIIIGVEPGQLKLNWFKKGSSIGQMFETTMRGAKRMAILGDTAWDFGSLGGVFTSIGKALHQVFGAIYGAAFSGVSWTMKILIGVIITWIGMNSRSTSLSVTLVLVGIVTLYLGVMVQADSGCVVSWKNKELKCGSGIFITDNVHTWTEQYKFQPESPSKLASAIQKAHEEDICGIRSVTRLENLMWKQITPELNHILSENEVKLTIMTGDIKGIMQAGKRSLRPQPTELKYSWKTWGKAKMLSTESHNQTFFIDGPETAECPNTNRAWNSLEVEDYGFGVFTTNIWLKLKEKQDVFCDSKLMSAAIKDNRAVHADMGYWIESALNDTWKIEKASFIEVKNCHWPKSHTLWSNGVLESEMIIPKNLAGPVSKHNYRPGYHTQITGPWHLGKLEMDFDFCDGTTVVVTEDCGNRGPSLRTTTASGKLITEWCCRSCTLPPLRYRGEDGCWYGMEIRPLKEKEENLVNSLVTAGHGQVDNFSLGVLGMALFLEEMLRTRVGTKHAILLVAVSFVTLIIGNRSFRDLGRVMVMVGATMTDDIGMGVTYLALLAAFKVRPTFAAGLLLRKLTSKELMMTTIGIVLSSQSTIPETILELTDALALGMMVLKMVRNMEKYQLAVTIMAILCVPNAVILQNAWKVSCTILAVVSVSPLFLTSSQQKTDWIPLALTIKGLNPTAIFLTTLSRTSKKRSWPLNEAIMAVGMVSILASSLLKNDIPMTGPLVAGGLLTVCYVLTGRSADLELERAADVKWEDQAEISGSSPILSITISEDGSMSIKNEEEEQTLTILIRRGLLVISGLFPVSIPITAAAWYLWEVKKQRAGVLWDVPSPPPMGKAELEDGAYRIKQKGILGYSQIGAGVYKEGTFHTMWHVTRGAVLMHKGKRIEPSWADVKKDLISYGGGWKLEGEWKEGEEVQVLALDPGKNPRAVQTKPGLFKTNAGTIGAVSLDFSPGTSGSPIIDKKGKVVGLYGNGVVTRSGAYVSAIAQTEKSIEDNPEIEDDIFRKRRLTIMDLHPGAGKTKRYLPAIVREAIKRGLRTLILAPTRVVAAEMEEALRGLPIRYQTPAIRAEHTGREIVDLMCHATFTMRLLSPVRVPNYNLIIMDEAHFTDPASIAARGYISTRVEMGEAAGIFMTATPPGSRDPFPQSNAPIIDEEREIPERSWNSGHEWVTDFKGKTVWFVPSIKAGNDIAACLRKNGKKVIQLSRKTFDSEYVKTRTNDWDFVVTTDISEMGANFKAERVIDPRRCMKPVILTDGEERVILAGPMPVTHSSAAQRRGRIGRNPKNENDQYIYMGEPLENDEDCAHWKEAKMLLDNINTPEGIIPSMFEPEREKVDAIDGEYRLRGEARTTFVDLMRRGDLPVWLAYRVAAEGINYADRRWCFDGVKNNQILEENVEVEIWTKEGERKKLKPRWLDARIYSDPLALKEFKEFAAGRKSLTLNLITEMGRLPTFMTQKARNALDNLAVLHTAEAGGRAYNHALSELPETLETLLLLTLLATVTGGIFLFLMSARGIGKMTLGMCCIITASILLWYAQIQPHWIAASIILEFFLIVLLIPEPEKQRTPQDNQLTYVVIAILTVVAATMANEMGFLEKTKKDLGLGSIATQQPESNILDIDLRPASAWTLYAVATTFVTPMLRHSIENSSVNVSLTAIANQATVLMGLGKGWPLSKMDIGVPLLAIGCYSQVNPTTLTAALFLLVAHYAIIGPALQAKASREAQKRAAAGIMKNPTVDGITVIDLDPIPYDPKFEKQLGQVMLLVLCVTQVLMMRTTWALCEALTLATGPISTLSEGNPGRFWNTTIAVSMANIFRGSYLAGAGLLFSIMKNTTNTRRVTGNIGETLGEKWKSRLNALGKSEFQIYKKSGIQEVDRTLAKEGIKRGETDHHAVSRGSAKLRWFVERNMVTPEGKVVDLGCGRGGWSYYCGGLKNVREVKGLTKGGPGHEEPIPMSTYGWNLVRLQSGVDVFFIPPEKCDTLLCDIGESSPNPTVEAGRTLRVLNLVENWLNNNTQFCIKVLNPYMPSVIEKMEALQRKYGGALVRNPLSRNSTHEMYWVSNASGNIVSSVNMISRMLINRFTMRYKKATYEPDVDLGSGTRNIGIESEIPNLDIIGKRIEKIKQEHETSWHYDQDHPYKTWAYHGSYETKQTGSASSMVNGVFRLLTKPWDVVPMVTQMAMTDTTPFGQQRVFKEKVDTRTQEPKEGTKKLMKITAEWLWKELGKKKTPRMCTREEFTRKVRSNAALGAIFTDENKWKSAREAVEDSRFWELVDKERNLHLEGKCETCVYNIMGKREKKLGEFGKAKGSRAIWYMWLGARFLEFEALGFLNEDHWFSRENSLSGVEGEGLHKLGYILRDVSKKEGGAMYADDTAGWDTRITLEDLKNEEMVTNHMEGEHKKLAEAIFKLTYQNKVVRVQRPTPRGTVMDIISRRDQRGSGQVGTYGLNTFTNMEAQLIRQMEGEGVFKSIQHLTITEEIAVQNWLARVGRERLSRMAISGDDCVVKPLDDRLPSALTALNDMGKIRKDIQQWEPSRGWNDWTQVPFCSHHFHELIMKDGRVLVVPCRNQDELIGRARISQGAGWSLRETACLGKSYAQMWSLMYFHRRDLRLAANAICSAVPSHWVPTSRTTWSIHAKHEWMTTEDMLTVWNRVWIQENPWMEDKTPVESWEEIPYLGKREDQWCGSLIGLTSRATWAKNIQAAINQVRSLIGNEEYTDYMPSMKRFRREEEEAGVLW

Compound: CCCCCc1cc(OC)cc2c1C(=O)OC(C)(C)O2
- inhibition: 1.32% (inactive)
- inhibition [1]: -1.23%

Compound: COc1ccc(OC)c(C(=O)CCCCC(=O)c2cc(OC)ccc2OC)c1
- inhibition: 2.88% (inactive)

Compound: CCCCc1c(C(=O)O)cc(OC)cc1C(=O)O
- inhibition: 5.73% (inactive)

Compound: COc1ccc(OC)c(C(=O)CCCC(=O)c2cc(OC)ccc2OC)c1
- inhibition: 5.23% (inactive)

Compound: Cc1nc2c([nH]1)C1(CCN(Cc3ccccc3)CC1)C(C#N)=C(N)O2
- inhibition: 12.1% (inactive)

Compound: O=C(c1ccncc1)N(Cc1cc2ccccc2[nH]c1=O)C1CCCCC1
- inhibition: -1.6% (inactive)

Compound: Cc1ccc(NS(=O)(=O)c2ccccc2)c(NS(=O)(=O)c2ccccc2)c1
- inhibition: 13.2% (inactive)

Compound: COc1ccc(S(=O)(=O)NC2CC3CCC2C3)cc1 (stereo unspecified)
- inhibition: -4.66% (inactive)

Compound: COc1cccc(-c2coc3c(C)c4oc(=O)c(CC(=O)O)c(C)c4cc23)c1
- inhibition: 1.96% (inactive)

Compound: COc1ccc(-c2coc3c(C)c4oc(=O)c(CCC(=O)O)c(C)c4cc23)cc1
- inhibition: 11.8% (inactive)

Compound: Cc1c(CC(=O)O)c(=O)oc2c(C)c3occ(-c4ccc(Br)cc4)c3cc12
- inhibition: 26.1% (inactive)

Compound: Cc1c(CCC(=O)O)c(=O)oc2cc3occ(-c4ccc(Br)cc4)c3cc12
- inhibition: 17.7% (inactive)

Compound: Cc1c(CCC(=O)O)c(=O)oc2cc3occ(-c4ccc(Cl)cc4)c3cc12
- inhibition: 18.3% (inactive)

Compound: COc1ccccc1COc1ccc2c(C)c(CCC(=O)O)c(=O)oc2c1C
- inhibition: 7.18% (inactive)

Compound: COc1cccc(-c2coc3cc4oc(=O)c(CCC(=O)O)c(C)c4cc23)c1
- inhibition: 9.7% (inactive)

Compound: Cc1c(CC(=O)O)c(=O)oc2c(C)c(OCc3ccc(F)cc3Cl)ccc12
- inhibition: 1.96% (inactive)

Compound: CCC[C@@H](CN1CCC[C@H]1CN1C(N)=NC[C@@H]1Cc1ccccc1)N1C[C@@H]([C@H](C)CC)N(CCc2ccc(Cl)c(Cl)c2)C1=N
- inhibition: -10.2% (inactive)

Compound: COc1ccc(-n2c(=O)cc(N3CC(C)OC(C)C3)[nH]c2=O)cc1 (stereo unspecified)
- inhibition: -3.21% (inactive)

Compound: N#Cc1ccc(OCc2nnc3n2CCCCC3)cc1
- inhibition: -1.53% (inactive)

Compound: CCOCCn1c(CN2CCN(C(c3ccccc3)c3ccccc3)CC2)nc2c1c(=O)n(C)c(=O)n2C
- inhibition: -5.88% (inactive)

Compound: COc1ccc(NC(=O)Nc2ccc3c(c2)CCC3)cc1
- inhibition: 1.61% (inactive)

Compound: CCC(=O)OCCNc1cc(Sc2nc3ccccc3[nH]2)c2nonc2c1[N+](=O)[O-]
- inhibition: 29.8% (inactive)

Compound: Cc1nnc(Sc2cc(NCCO)c([N+](=O)[O-])c3nonc23)s1
- inhibition: 1.46% (inactive)

Compound: CN(CCO)c1cc(Sc2nc3ccccc3s2)c2nonc2c1[N+](=O)[O-]
- inhibition: 48.2% (inactive)

Compound: CCCC(=O)OCCNc1cc(Sc2nc3ccccc3[nH]2)c2nonc2c1[N+](=O)[O-]
- inhibition: 20.4% (inactive)

Compound: Cc1ccc(Sc2cc(NCCCO)c([N+](=O)[O-])c3nonc23)cc1
- inhibition: 16.2% (inactive)

Compound: Cc1nnc(Sc2cc(NCCCO)c([N+](=O)[O-])c3nonc23)s1
- inhibition: 18.5% (inactive)

Compound: C[C@@H]1CC=C[C@@H]2[C@H]1C(=O)N(Cc1ccccc1)[C@H]2c1cccc(C#Cc2ccccc2)c1
- inhibition: -4.3% (inactive)
- inhibition [1]: -5.45%

Compound: CC(C)=CCC(C)(C)C1OCCN1C(=O)c1ccccc1 (stereo unspecified)
- inhibition: -7.18% (inactive)

Compound: Cc1cc(Br)ccc1NC(=O)CN(C)C(=O)C1CCN(C(=O)c2ccc(Cl)cc2)CC1
- inhibition: -3.75% (inactive)

Compound: O=C1OC(c2ccccc2)c2ccc3ccccc3c21 (stereo unspecified)
- inhibition: -10.9% (inactive)

Compound: CCOc1ccc2c(C)c(Cl)c(=O)oc2c1
- inhibition: -0.69% (inactive)

Compound: OCCN1CCN(c2cc(-c3ccccc3)c3ccccc3n2)CC1
- inhibition: -4.36% (inactive)

Compound: Cc1ccc(NC(=O)COC(=O)c2c(C)nn(-c3ccccc3)c2C)cc1
- inhibition: 7.29% (inactive)

Compound: C=CCOc1ccc(/C=C2\SC(=S)N(N3CCOCC3)C2=O)cc1
- inhibition: -7.66% (inactive)

Compound: Cc1ccc(/C=C2\SC(=S)N(CCC(=O)NNS(=O)(=O)c3ccc(C)cc3)C2=O)cc1
- inhibition: -5.09% (inactive)

Compound: CC(=O)NN1C(=O)/C(=C\c2ccccc2)SC1=S
- inhibition: -3.17% (inactive)

Compound: COc1cccc(-n2nnnc2SCC(=O)NCc2ccco2)c1
- inhibition: -6.77% (inactive)

Compound: O=C(NCCc1c[nH]c2ccccc12)c1ccco1
- inhibition: -0.82% (inactive)

Compound: O=C(CNC(=O)C(c1ccccc1)c1ccccc1)N/N=C\c1ccc(C(=O)O)cc1
- inhibition: 0% (inactive)

Compound: Cc1ccc(S(=O)(=O)N2CCN(S(=O)(=O)N3CCOCC3)CC2)cc1C
- inhibition: 2.05% (inactive)

Compound: O=C(CCN1CCN(c2ccccc2)CC1)N/N=C/c1ccccc1O
- inhibition: -10.4% (inactive)

Compound: O=C(CCc1ccc(S(=O)(=O)N2CCOCC2)cc1)N/N=C/c1cccc(O)c1
- inhibition: -1.28% (inactive)

Compound: COc1ccc(/C=N/NC(=O)CCN2CCN(c3ccccc3)CC2)c(OC)c1OC
- inhibition: -0.66% (inactive)

Compound: Cc1cc(/C=N/NC(=O)c2ccccc2F)c(C)n1-c1ccccc1
- inhibition: -8.18% (inactive)

Compound: CCn1c(C)nc2cc(C(=O)N/N=C/c3cccc(O)c3O)ccc21
- inhibition: -0.82% (inactive)

Compound: CCn1c(C)nc2cc(C(=O)N/N=C/c3cccc(OC)c3O)ccc21
- inhibition: -3.68% (inactive)

Compound: COc1ccc(/C=N/NC(=O)c2cc(C)n(-c3ccccc3)c2C)cc1OC
- inhibition: -10.9% (inactive)

Compound: O=C(CCc1ccc(S(=O)(=O)N2CCOCC2)cc1)N/N=C/c1ccc(F)cc1F
- inhibition: -6.07% (inactive)
